TIM10 inh = inhibits growth of TIM10 yeast strain; inhibition, % at 10 µM; 1.4% of 330,000 active; S. cerevisiae TIM10 strain growth, BacTiter-Glo luminescence, 24 h;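 active = inhibition of 40% or more at the single tested concentration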;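 also: wild-type TIM10 isogenic control strain grown at permissive 25 °C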
SKKanGAS inh = SKKanGAS growth inhibition | 1.3% of 300,000 active | AID 1662 | inhibition, % at 7.5 µM | S. pyogenes SKKanGAS, kanamycin growth, BacTiter-Glo, 6 h;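 active = mean replicate score, as percent of positive control median, at least 50; inconclusive = mean below 50 but one replicate at or above 50; inactive = mean and every replicate below 50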;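 also: strain carries kanamycin resistance gene driven by streptokinase promoter and grows in 40 µg/ml kanamycin; loss of luminescence reflects streptokinase promoter inhibition or plain growth inhibition; 0% = median of DMSO wells and 100% = positive control at its reference dose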
tim23-1 inh = inhibits growth of tim23-1 mutant yeast; S. cerevisiae tim23-1 growth, BacTiter-Glo luminescence, 24 h; inhibition, % at 20 µM; 1.3% of 330,000 active;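 active = growth inhibition of the mutant yeast at or above 50%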;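 also: temperature-sensitive mutant grown at 25 °C; plate controls were DMSO-treated mutant yeast for no effect and medium wells lacking yeast for full effect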
tim10-1 inh = inhibits growth of tim10-1 mutant yeast; AID 463190; inhibition, % at 20 µM; 2.2% of 330,000 active; S. cerevisiae tim10-1 ts strain growth, BacTiter-Glo, 24 h;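 active = inhibition of at least 40%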;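 also: mutant grown at 25 °C; 0% = DMSO wells with yeast and 100% = wells holding no yeast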
PfHsp90 set2 = reduces growth (ATP signal) of yeast expressing P. falciparum Hsp90; 0.32% of 310,000 active; S. cerevisiae expressing PfHsp90, BacTiter-Glo ATP, 48 h; yeast lacking PDR1 and PDR3 efflux regulators; AID 504621; inhibition, % at 9.4 µM;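 active = every replicate shows inhibition above about 80%, whatever the replicate mean, limit read from the data; inconclusive = mean inhibition reaches the set limit but some replicate falls short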;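 also: 0% = DMSO neutral controls and 100% = 20 µM radicicol positive controls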
Calb FLC = C. albicans growth modulation with fluconazole | C. albicans CaCi-2 (fluconazole-resistant clinical isolate) + fluconazole, Alamar Blue growth, 48 h | growth inhibition, % (no concentration beside the values) | 0.57% of 300,000 active | AID 1979;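 active = growth inhibition above about 58% in most replicates, limit read from the data, passing the limit was not always enough; inconclusive = exactly half the replicates above a set limit; inactive = most replicates below a set limit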;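 also: all wells also contain fluconazole at 8 µg/ml as a sub-toxic cotreatment; 0% = median of DMSO wells and 100% = median of geldanamycin control wells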
* = called active by the depositor; u = inconclusive; x = no result shown; + = active, no number. Hits are enriched below; roughly 4.7% of the tested compounds scored in any of these assays.

SMILES	TIM10 inh	SKKanGAS inh	tim23-1 inh	tim10-1 inh	PfHsp90 set2	Calb FLC
Cc1ccc(C(=O)NNC(=O)c2cc3ccccc3cc2O)cc1	4	-2	19	-2	-12	91*
COCc1cc(Sc2c(Cl)cccc2Cl)nc(-c2ccccc2)n1	-7	66*	12	-4	-11	6
COC(=O)/C=C1\SC(=Nc2ccc(Cl)c(Cl)c2)NC1=O	11	73*	14	-4	-18	-14
Cc1nc(SCc2cccc(F)c2)c2oc3ccccc3c2n1	-4	55*	-1	5	-36	0
COc1ccccc1NS(=O)(=O)c1cc(C(=O)N2CC(C)CC(C)C2)ccc1C (stereo unspecified)	-42	-11	-107	-79	102*	-1
CC(C)n1cnc2c(NCc3ccccc3)nc(NCc3ccccc3)nc21	27	90*	35	22	-41	-11
O=c1cc(O)c2c(=O)n(-c3ccccc3)c3ccccc3c2o1	-28	102*	15	-30	-13	11
COc1ccc(S(=O)(=O)N2CCN(C(=O)CC3CC4CCC3C4)CC2)cc1 (stereo unspecified)	15	x	25	32	-28	x
CNC(C)C#Cc1ccc2oc3cc(C)c(C)cc3c(=O)c2c1 (stereo unspecified)	8	5	21	11	12	-30
COc1cccc(/C=N/NC(=O)c2c(-c3ccccc3)noc2C)c1O	24	19	32	25	x	-3
O=C(c1ccc(Cl)cc1[N+](=O)[O-])N(Cc1ccccc1)Cc1ccccc1	8	9	22	4	x	3
COc1ccc(C(=O)COC(=O)c2cc([N+](=O)[O-])ccc2N2CCOCC2)c(OC)c1	-115	-3	-44	-28	+	-2
CCc1ccc(CNC(=O)CCC(=O)N2Cc3cccc(OC)c3Oc3ncccc32)cc1	12	-11	15	9	17	85*
Oc1c(C(Nc2nccs2)c2ccc(C(F)(F)F)cc2)ccc2cccnc12 (stereo unspecified)	x	91*	x	x	102*	103*
CCS(=O)(=O)Nc1ccc(-c2cc(-c3ccccc3)c3cc(C)ccc3n2)cc1	x	95*	x	x	69	-2
Cn1c(C(=O)N2CCN(c3ccc([N+](=O)[O-])cc3)CC2)cc2c(=O)[nH]c3ccccc3c21	x	75*	x	x	15	15
COc1ccc(O)c(/C=N/NC(=O)c2cccc(N3CCCC3=O)c2)c1	-4	24	-10	12	-14	-7
O=C(c1ccco1)N1CCN=C1SCc1cccnc1	3	0	5	12	-5	-4
O=C(CNC(=O)c1ccccc1F)NCc1ccncc1	0	x	7	8	x	x
CC(=O)c1c(N2CCN(c3cccc(Cl)c3)CC2)nc(=S)n(-c2ccccc2)c1C	10	-22	7	10	5	1
Cc1cc(NC(=O)CSCC(=O)N2CCN(c3cccc(C(F)(F)F)c3)CC2)no1	5	-3	15	26	33	-1
O=C(Nc1nc(-c2nc3ccccc3s2)cs1)c1ccco1	-35	-3	-12	-6	-39	-17
O=C(O)CC/C(=N/NC(=O)c1ccc(-c2ccccc2)cc1)c1ccccc1	3	14	6	-1	-31	0
N=C1SCC(=O)N1c1ncc(Cc2ccc(F)cc2)s1	36	74*	36	16	-57	6
COc1ccc(S(=O)(=O)Nc2ccccc2C(=O)NCc2ccco2)cc1	24	2	20	31	-9	4
SMILES	TIM10 inh	SKKanGAS inh	tim23-1 inh	tim10-1 inh	PfHsp90 set2	Calb FLC
CC1(C)SC(=S)N(/N=C/c2ccccc2O)C1N(O)C(=O)Nc1ccccc1 (stereo unspecified)	-2	24	21	-4	-9	10
O=C(Nc1nccs1)c1sc2cc(Cl)ccc2c1Cl	1	66*	1	26	x	u
Cc1nc(-c2ccc(S(=O)(=O)Nc3ccc(Br)cc3Cl)s2)cs1	38	74*	41	28	-10	17
O=S(=O)(NCCN1CCOCC1)c1ccc(Cl)s1	-14	-7	1	-5	1	90*
Fc1ccccc1CSc1ncnc2c1oc1ccccc12	19	-7	14	31	8	u
COc1cccc(CCc2nnc(CCC(=O)NCCC3CCCCO3)o2)c1 (stereo unspecified)	1	3	3	0	-29	-6
O=C(O)/C=C/c1cn(-c2ccccc2)nc1-c1cc2ccccc2o1	-20	4	42	13	90*	8
Cc1ccc(Cl)cc1NC(=O)c1cc2ccccc2cc1O	-2	97*	17	1	-34	3
c1ccc(-c2nc(N3CCOCC3)c3ccccc3n2)nc1	5	38	-4	2	-32	-4
COC(=O)[C@H]1[C@H](CCc2ccccc2)NC(=O)N(Cc2ccccc2)[C@@H]1C	x	73*	x	x	16	2
O=C(N/N=C/c1sc(N2CCOCC2)nc1-c1ccccc1)c1cccc(S(=O)(=O)N2CCOCC2)c1	0	30	1	36	-15	98*
COc1cccc(OC)c1C(=O)Nc1ccncc1	19	-3	7	-7	11	-1
CCS(=O)(=O)N1CCC(C(=O)Nc2ccc3c(c2)CCC3)CC1	12	2	6	9	8	-2
CCOc1cc(Br)cc(/C=N/NC(=O)c2cccnc2)c1O	-28	55*	44	-3	8	-1
O=C(NC(=S)Nc1ccc(-c2nc3ncccc3o2)cc1)c1ccccc1F	-3	52*	-2	1	1	57
CC1(C)[C@@H](O)CC[C@]2(C)C3C(O)C=C4[C@H]5C[C@@](C)(CO)CC[C@]5(C)CC[C@]4(C)[C@]3(C)CC[C@@H]12 (stereo partly specified)	-3	99*	41	26	-2	7
CCCC(=O)NC(c1ccc(Cl)cc1Cl)c1ccc2cccnc2c1O (stereo unspecified)	-63	89*	49	-12	40	-2
COc1ccc2nc(C)cc(N/N=C/c3cccc(OC)c3O)c2c1	-7	12	2	-5	15	-14
COc1ccccc1/C=C1\SC(=S)N(NS(=O)(=O)c2ccccc2)C1=O	14	18	38	37	-3	91*
O=C1OCCN1C(=O)[C@H]1[C@H](c2ccccc2)C(c2ccc(F)cc2)=NN1c1ccc(Br)cc1	22	x	42	21	-4	x
Cc1ccccc1-n1c(SCC(=O)NC(N)=O)nc2sc(-c3ccccc3)cc2c1=O	25	86*	20	20	-22	-1
O=C(NCCc1ccccc1)c1ccc2c(=O)[nH]c3c(C(=O)NCC4CCCO4)sc(=S)n3c2c1 (stereo unspecified)	7	44	20	12	-33	10
Cc1ccc(NC2CCCN(C(=O)Cc3nonc3C)C2)cc1C (stereo unspecified)	1	3	5	2	1	0
CN(C)CCCN(C(=O)c1ccc(Br)s1)c1nc2cc3c(cc2s1)OCO3	2	6	23	27	20	-17
O=C(NC(=S)NCCO)c1sc2ccccc2c1Cl	1	-2	13	5	-37	-18
